Screening results from PubChem BioAssay.
Hits are enriched below; roughly 1.4% of the tested compounds scored in any of these assays.
AID504770 – E. coli YBA685 growth inhibition, screen for V. cholerae RctB inhibitors; E. coli YBA685 rctB-dependent plasmid, OD600 growth, 3 h; active compounds read low; z-score (test concentration not listed); 0.27% of 130,000 active; AID 504770; in the data active = z-score below about -2, passing the limit was not always enough
Mtb MenB inh – Mtb MenB enzyme inhibition; 0.43% of 100,000 active; inhibition, % (test concentration not listed); P9WNP5; MenB enzyme assay, absorbance read-out; in the data active = inhibition above about 21%, passing the limit was not always enough
Target sequence (P9WNP5 whole entry, looked up): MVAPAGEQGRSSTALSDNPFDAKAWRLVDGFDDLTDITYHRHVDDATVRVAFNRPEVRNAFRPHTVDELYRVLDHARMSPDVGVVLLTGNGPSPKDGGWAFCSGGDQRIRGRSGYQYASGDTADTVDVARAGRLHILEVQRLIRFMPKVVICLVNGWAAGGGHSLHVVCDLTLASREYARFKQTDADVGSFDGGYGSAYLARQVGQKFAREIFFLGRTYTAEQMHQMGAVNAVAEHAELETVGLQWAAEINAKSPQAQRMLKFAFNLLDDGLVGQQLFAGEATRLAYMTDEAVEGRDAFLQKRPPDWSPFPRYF
PV pol inh – poliovirus RNA polymerase inhibition | P03300 | poliovirus polymerase elongation, fluorescence polarization; active compounds read low | % elongation, % (compound at 16.7 µg/mL) | 0.66% of 150,000 active | AID 588519; in the data active = % elongation below about 90%
Mtb MbtI inh – MbtI salicylate synthase inhibition; P9WFX0; purified MbtI enzyme, fluorescence intensity read-out; inhibition, % (concentration not given with the values); 0.89% of 100,000 active; AID 493033; in the data active = inhibition mostly above about 56%, no sharp cut-off; inactive = mostly below about 77%
Large screens that a line does not name were inactive; ! = not active in a repeat.

CC(C)C(=O)Nc1cccc(-c2nc3ccccc3c(=O)o2)c1	AID504770 -3.5
COC(=O)c1c(-c2ccccc2)csc1NC(=O)CCN1CCC(C)CC1	none (no result: Mtb MenB inh, PV pol inh, Mtb MbtI inh)
COC(=O)C(C)n1nnc2sc(-c3ccccc3)cc2c1=O (stereo unspecified)	none (no result: AID504770, Mtb MenB inh, Mtb MbtI inh)
CCCn1c(N)c(C(=O)CSc2ccc(S(=O)(=O)N3CCN(C)CC3)cn2)c(=O)[nH]c1=O	none
Cc1ccc(NC(=O)CSc2nc(=O)n(Cc3ccco3)c3c2CCC3)cc1F	PV pol inh 76 (no result: AID504770, Mtb MenB inh, Mtb MbtI inh)
CN=Cc1cc(-c2ccccc2)n(C)c1S	Mtb MbtI inh 98.5
CCC(C)CCCCC(=O)NC(CCN)C(=O)NC(C(=O)NC(CCN)C(=O)NC1CCNC(=O)C(C(C)O)NC(=O)C(CCN)NC(=O)C(CCN)NC(=O)C(CC(C)C)NC(=O)C(Cc2ccccc2)NC(=O)C(CCN)NC1=O)C(C)O (stereo unspecified)	AID504770 -5.2
O=C(NCCCN1CCCC1)c1cc2cc3ccc(Cl)cc3nc2o1	none (no result: Mtb MenB inh, PV pol inh, Mtb MbtI inh)
CC1CC(OCC(O)CN)CC(C)(C)C1 (stereo unspecified)	AID504770 -2.15
Cc1ccccc1N1CCN(C(=O)c2c(C)oc3cc4c(C(=O)N5CCN(c6ccccc6C)CC5)c(C)oc4cc23)CC1	AID504770 -3.3
CN1CCCN(C(=O)C2CCN(S(=O)(=O)c3cccs3)CC2)c2nc3ccccc3nc21	none
CCOC(OCC)n1c(=S)n(C(OCC)OCC)c2ccccc21	PV pol inh 83.0, Mtb MbtI inh 94.1
CCOC(=O)/C(C#N)=C1\CC2CCC1(C)C2(C)C (stereo unspecified)	Mtb MbtI inh 83.8
COc1ccc(OCCSc2nc(C)cc(=O)[nH]2)cc1	Mtb MenB inh 51
CCN(CC)C(=O)Nc1cccc(Cl)c1	Mtb MenB inh 33
Cc1ccc(/C=C2/CC(C)C/C(=C\c3ccc(C)o3)C2=O)o1 (stereo unspecified)	Mtb MbtI inh 92
Cc1ccc(/C=C2/NC(=O)N(Cc3ccc(Br)cc3)C2=O)o1	none
Cc1c(Cl)cccc1N1C(=O)C=CC1=O	AID504770 -2.6, Mtb MbtI inh 99 (no result: Mtb MenB inh)
c1ccc(CN=C2CCc3ccccc3N2)cc1	none (no result: Mtb MenB inh)
CCCCCCSc1n[nH]c(=O)[nH]c1=O	PV pol inh 86
Nc1nnc(SCC(O)Cn2c3c(c4ccccc42)CCCC3)s1 (stereo unspecified)	Mtb MenB inh 25 (no result: Mtb MbtI inh)
Cc1nc(N2CCCN(C)CC2)c2c3c(sc2n1)CCC3	none (no result: Mtb MenB inh, PV pol inh, Mtb MbtI inh)
Cn1c(Cc2ccccc2)n[nH]c1=S	none
CCOC(=O)C1=C(CSc2nnc(-c3cccs3)n2-c2ccccc2)NC(=O)NC1C (stereo unspecified)	AID504770 -2.5
CCOC(=O)CC1Sc2ccccc2N=C1SCC(=O)Nc1ccc(Cl)cc1Cl (stereo unspecified)	Mtb MbtI inh 96
O=C1Nc2ccccc2S/C1=C/Nc1ccc(Cl)cc1	none (no result: Mtb MenB inh, PV pol inh, Mtb MbtI inh)
COc1ccc(-c2n[nH]c(=S)n2/N=C/c2ccccc2Br)cc1OC	none
COC(=O)C(C#N)=C(SC)SC	Mtb MbtI inh 83
O=C(CSc1nnc(-c2ccc(F)cc2)c2ccccc12)NC(=O)NCc1ccco1	none
Cn1c(CNC2CCCCC2)nc2ccccc21	none (no result: Mtb MenB inh, PV pol inh, Mtb MbtI inh)
Nc1nc(SCC(=O)c2ccc(Cl)cc2)n[nH]1	AID504770 -2.65 (no result: Mtb MenB inh, PV pol inh, Mtb MbtI inh)
Cc1ccc2oc(=O)c(/C=C(\O)CC(C)C)nc2c1	Mtb MenB inh 69.2
CCOC(=O)Cc1c[nH]c2ccccc12	none
O=C(CCSCc1cnn(-c2ccccc2)c1-n1cccc1)NCc1ccc(F)cc1	none
N#Cc1c(N)c(C#N)c(-c2ccccc2)c2c1CCCC2	none (no result: Mtb MbtI inh)
CCOc1ccc(NC2=CC(=O)C=CC2=O)cc1	Mtb MbtI inh 98 (no result: Mtb MenB inh)
Cc1nc2nc(C(F)(F)F)[nH]c2cc1Br	Mtb MbtI inh 70
O=C(COC(=O)C1CC1)c1ccc(Cl)s1	none
COc1cccc2c(CCN)c[nH]c12	PV pol inh 89.0 (no result: Mtb MbtI inh)
O=C(O)CCC(=O)Nc1ccc(O)c(C(=O)O)c1	PV pol inh 87.0
CS(=O)(=O)c1ccc2c(c1)sc1nc(-c3ccccc3Cl)cn12	none
CCOc1cccc(/C=N/n2c(-c3ccc(Cl)cc3)n[nH]c2=S)c1O	PV pol inh 85, Mtb MbtI inh 79
Clc1cccc2sc(N3CCCC3)nc12	none
CN1CC=C(/C=C/c2ccc(-c3nc4ccccc4s3)o2)CC1	none
CCO/C(C)=N\Oc1cc(=O)oc2ccccc12	none
O=c1[nH]cnc2c1cnn2-c1ccc(C(F)(F)F)cn1	none (no result: Mtb MenB inh)
CCN(CC)C(=O)c1sc(NC(=S)N(C)Cc2cn(CC)nc2C)c(C(=O)OC)c1C	none
N#CC(C#N)=Cc1cc2c(cc1Br)OCO2	PV pol inh 70
COC(=O)CCC(=O)Oc1ccc2ccccc2c1	none
O=C1CC(Nc2ccccc2)C(=O)N1c1ccccc1Cl (stereo unspecified)	none (no result: Mtb MbtI inh)
O=S(=O)(NC1=NCCS1)c1ccc(N=NN2CCCCC2)cc1	none
O=C1CCCC1Sc1nnnn1-c1ccccc1 (stereo unspecified)	none
Cc1ccccc1NC(=O)Cc1nnc(SC(C)c2nc3ccccc3c(=O)[nH]2)n1C (stereo unspecified)	none
O=C(c1ccc2c(c1)N(Cc1ccc(Cl)cc1)C(=O)c1ccccc1S2=O)N1CCOCC1 (stereo unspecified)	PV pol inh 73 (no result: AID504770, Mtb MenB inh, Mtb MbtI inh)
